From PubChem BioAssay (NCATS)
Where “and” joins values, the source holds several entries; their conditions need not be identical. Equal values may be shown once. Results filed as inconclusive are left out. Calls of active or inactive are those of the source. Unless noted, calls follow the shape of the dose curve; as a rule, active = well fitted curve in the direction sought with a large enough effect; inconclusive = small, poorly fitted or top-dose-only effect, or another doubt; inactive = no such curve, though single readings can be large; an effect the other way counts as inactive or inconclusive.

What was measured:
[1] = system: Zika virus NS2B-NS3 protease (linked construct); test: Primary screen NINDS Rhodamine qHTS for Zika virus inhibitors (AID 1347160); also: nearly all actives have a fitted effect of over 55% in size; also: potency is read from the fitted curve at half-maximal effect
Method in brief: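 Each compound, titrated, sat 15 min with 25 nM linked protease before 1.5 microM Rhodamine110 substrate went in. Fluorescence gain over the next 15 min, in pH 8.0 Tris with Tween 20, gave Hill-fitted curves.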

[2] = target: Calcium and integrin-binding protein 1 (Homo sapiens) (UniProt Q99828); test: Primary qHTS for Identification of Calcium Integrin Binding Protein 1 (CIB1) Competitor (AID 1508620);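 also: GST tagged CIB1 binding a fluorescein labelled alphaIIb integrin peptide tracer; top concentration of the series differs between compounds; % is scaled to controls: 0 for no effect and ±100 for the full control effect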
Method in brief: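 Fluorescence polarization competition: GST-tagged CIB1 (1 uM final) preincubated with compound 15 min at room temperature, then FITC-labelled alphaIIb peptide (100 nM final) added. After 15 min at room temperature, polarization read at Ex 480/Em 540.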

[3] = Primary qHTS for inhibitors of nuclear receptor binding SET domain protein 2 (NSD2) in an isogenic RCH-ACV NSD2 p.E1099K mutant (9B) (AID 1645876); also: potency is read from the fitted curve at half-maximal effect; nearly all actives have a fitted effect of over 70% in size
[4] = Primary qHTS for inhibitors of nuclear receptor binding SET domain protein 2 (NSD2) in an RCH-ACV wild type WT cells (2C) (AID 1645877); also: potency is read from the fitted curve at half-maximal effect; nearly all actives have a fitted effect of over 70% in size
[5] = target: Glutathione peroxidase 1 (Homo sapiens) (UniProt P07203); test: Primary qHTS Assay for Inhibitors of Recombinant Selenoprotein Glutathione Peroxidase 1 (GPX1) (AID 1845191); also: nearly all actives have a fitted effect of over 65% in size
Method in brief: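 GR-coupled readout: NADPH consumption tracked by fluorescence, ex 340/em 450 nm, at t=0 and after 15 min at RT. Final mix 10 nM GPX1, 1 mM GSH, 0.5 mM CHP, 0.5 mM NADPH, 100 nM GR, 0.01% BSA, following 30 min enzyme–compound preincubation.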

[6] = target: Phospholipid hydroperoxide glutathione peroxidase GPX4 (Homo sapiens) (UniProt P36969); test: Primary qHTS Assay for Inhibitors of Recombinant Selenoprotein Glutathione Peroxidase 4 (GPX4) (AID 1845192); details: outcome: dose series up to 50 µM unless noted; also: % is scaled to controls: 0 for no effect and ±100 for the full control effect; nearly all actives have a fitted effect of over 65% in size
Method in brief: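 Steps: GPX4 plus compound, 30 min RT; add GR/GSH/NADPH master mix; start with cumene hydroperoxide; read 340/450 nm fluorescence at 0 and 15 min. Finals were 200 nM GPX4, 1 mM GSH, 0.5 mM CHP, 0.5 mM NADPH, 100 nM GR.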

[7] = target: Luciferin 4-monooxygenase (Photinus pyralis) (UniProt P08659); test: Primary firefly luciferase (FLuc) qHTS assay for identification of artifact compounds. (AID 1845220); also: nearly all actives have a fitted effect of over 60% in size
Method in brief: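 Titrated compounds were incubated 15 min at RT, protected from light, with luciferin and ATP at 10 uM; reaction started with 10 nM FLuc, luminescence imaged at 5 min, and concentration-response fitted by Hill equation.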

[8] = Primary fluorescence-based thiol-reactive (MSTI) qHTS assay for identification of artifact compounds. (AID 1845221);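 also: thiol-reactive compounds lower the probe fluorescence signal; nearly all actives have a fitted effect of over 65% in size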
Method in brief: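 Thiol-reactive compounds detected by quenching of 4 uM MSTI fluorescence (525/598 nm) after 1 h room-temperature dark incubation in PBS pH 7.4, 2% DMSO. qHTS titration; percent inhibition Hill-fitted against Acetyl-MSTI/MSTI controls.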

[9] = system: Nanoluciferase (engineered Oplophorus gracilirostris luciferase); test: Primary Nanoluciferase (NLuc) qHTS assay for identification of artifact compounds. (AID 1845222);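 also: NLuc secreted into diluted conditioned medium of S16 cells; 0% = DMSO and -100% = no enzyme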
Method in brief: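 qHTS format, against NLuc in S16 cell-conditioned medium. Nano-Glo substrate 1:100 was added after 15 min at room temperature. Luminescence was taken after a further 5 min.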

[10] = Primary redox qHTS assay for identification of artifact compounds. (AID 1845223);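 also: 0% = DMSO and 100% = reference compound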
Method in brief: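 Redox-cycling detection via DTT (250 uM final) oxidation coupled to Amplex Red (25 uM)/HRP (250 mU/mL) in HBSS. 15 min preincubation plus 30 min after DTT, room temperature. Ex/Em 525/598 nm; 4-parameter Hill fit against DMSO and 10 uM DA3003.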

JEG-3 = test: Primary qHTS to identify gynecologic anti-cancer compounds using libraries of approved drugs and bioactive compounds (AID 1345084); details: Gynecologic cancer cell panel viability, ATPlite luminescence, 48 h; series mostly up to 57.5 µM; also: nearly all actives have a fitted effect of over 55% in size; also: potency is read from the fitted curve at half-maximal effect
Method in brief: (§1)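 Five-point cytotoxicity, 48 h drug exposure at 37 C, 5% CO2, on cells seeded 16 h beforehand. ATP content read by ATPlite luminescence.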

[11] = qHTS drug screen for cell cycle checkpoint inhibitors in PARPi-resistant BRCA-mutant ovarian cancer cell lines. (AID 1963452; calls by dose curve); details: PEO1/OlaR viability, CellTiter-Glo luminescence, 96 h, stronger effect = lower value
Method in brief: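 PEO1, PEO4 and PEO1/OlaR ovarian cancer cells, 600 per well, exposed 96 h at 37C to a dilution series. Viability read by CellTiter-Glo luminescence, normalized to DMSO and empty wells; activity summarized as Z-AUC.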

HeLa = test: Primary qHTS to identify gynecologic anti-cancer compounds using libraries of approved drugs and bioactive compounds (AID 1345084); details: Gynecologic cancer cell panel viability, ATPlite luminescence, 48 h; series mostly up to 57.5 µM; also: nearly all actives have a fitted effect of over 55% in size; also: potency is read from the fitted curve at half-maximal effect
Method in brief: as §1

OV90 = test: as above; details: Gynecologic cancer cell panel viability, ATPlite luminescence, 48 h; series mostly up to 57.5 µM
Method in brief: as §1

Tov112D = test: as above; details: Gynecologic cancer cell panel viability, ATPlite luminescence, 48 h; series mostly up to 57.5 µM
Method in brief: as §1

[12] = P-glycoprotein substrates identified in KB-8-5-11 adenocarcinoma cell line, qHTS therapeutic library screen (AID 1346987); also: potency is read from the fitted curve at half-maximal effect; nearly all actives have a fitted effect of over 65% in size
Method in brief: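 Compounds are pinned in dose-response onto KB-8-5-11 cells (500 cells/well, colchicine-free medium) and left 72 h at 37 degree C. CellTiter-Glo luminescence then yields AC50 values.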

Hek293T = test: Primary qHTS to identify gynecologic anti-cancer compounds using libraries of approved drugs and bioactive compounds (AID 1345084); details: Gynecologic cancer cell panel viability, ATPlite luminescence, 48 h, control line for the selectivity index; series mostly up to 57.5 µM; also: nearly all actives have a fitted effect of over 55% in size; also: potency is read from the fitted curve at half-maximal effect
Method in brief: as §1

Es-2 = test: as above; details: Gynecologic cancer cell panel viability, ATPlite luminescence, 48 h; series mostly up to 57.5 µM
Method in brief: as §1

[13] = measured here: PEO1 parental Z-AUC

Chain of Glutathione peroxidase 1 (Homo sapiens) (P07203 whole entry, looked up): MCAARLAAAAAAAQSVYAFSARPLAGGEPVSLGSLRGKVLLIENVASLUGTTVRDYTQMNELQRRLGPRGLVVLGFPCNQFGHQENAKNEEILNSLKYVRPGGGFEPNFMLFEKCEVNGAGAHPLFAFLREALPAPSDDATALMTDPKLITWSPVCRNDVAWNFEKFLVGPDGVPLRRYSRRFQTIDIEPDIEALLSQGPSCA
Chain of Calcium and integrin-binding protein 1 (Homo sapiens) (Q99828 whole entry, looked up): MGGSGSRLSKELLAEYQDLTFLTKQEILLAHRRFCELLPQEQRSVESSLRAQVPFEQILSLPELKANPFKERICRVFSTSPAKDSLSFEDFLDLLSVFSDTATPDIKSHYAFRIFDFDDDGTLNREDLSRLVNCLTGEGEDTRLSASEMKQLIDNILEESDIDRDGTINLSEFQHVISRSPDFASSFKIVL
Chain of Phospholipid hydroperoxide glutathione peroxidase GPX4 (Homo sapiens) (P36969 whole entry, looked up): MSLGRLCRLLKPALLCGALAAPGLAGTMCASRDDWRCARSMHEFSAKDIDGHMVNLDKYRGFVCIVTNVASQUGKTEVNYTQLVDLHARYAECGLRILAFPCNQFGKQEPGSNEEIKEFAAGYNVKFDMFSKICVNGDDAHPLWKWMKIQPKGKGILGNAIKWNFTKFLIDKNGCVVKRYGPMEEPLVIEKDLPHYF

CC[C@@H](C)[C@H]1C(=O)O[C@H](C(C)C)C(=O)N(C)[C@@H](C(C)C)C(=O)O[C@H](C(C)C)C(=O)N(C)[C@@H](C(C)C)C(=O)O[C@H](CC(C)C)C(=O)N1C
inactive: Potency [1] | outcome [2] | Potency [5] | Potency [6] | Potency [7] | Potency [8] | Potency [9] | Potency [10] | Potency (JEG-3)
active: Potency [3] 5.41 µM | Potency [4] 2.16 µM

COC(=O)/C=C/C(=O)N(O)CCCCNCc1ccc(COC(=O)Nc2cccc3ccccc23)cc1
inactive: Potency [1] | outcome [2] | Potency [5] | Potency [6] | Potency [7] | Potency [8] | Potency [9] | Potency [10] | Z-AUC [11] 0.336 | Potency (HeLa) | Potency (JEG-3) | Potency (OV90) | Potency (Tov112D)
0.0181: Z-AUC [11, 13]
active: Potency [3] 9.34 µM
0.131: Z-AUC ([11]; measured here: PEO4 Z-AUC)

COc1cc(N2CCN(C)CC2)ccc1Nc1nccc(-c2cn(C)c3cnccc23)n1
0.437: Z-AUC ([11]; measured here: PEO4 Z-AUC)
0.299: Z-AUC [11, 13]
inactive: outcome [2] | Potency [5] | Potency [6] | Potency [7] | Potency [9] | Potency [10] | Z-AUC [11] -0.0606 | Potency (HeLa) | Potency (Hek293T) | Potency (JEG-3) | Potency (Tov112D)
active: Potency [12] 16.4 µM | Potency [3] 7.28 µM and 8.33 µM | Potency [4] 5.15 µM and 4.17 µM

c1ccc(Cn2c(-c3ccc(OCC(C4CCNCC4)n4c(-c5ccccc5)nc5ccccc54)cc3)nc3ccccc32)cc1 (stereo not drawn)
active: Potency [3] 6.61 µM | Potency [4] 5.9 µM
-0.72: Z-AUC ([11]; measured here: PEO4 Z-AUC)
inactive: Potency [1] | outcome [2] | Potency [5] | Potency [6] | Potency [7] | Potency [9] | Potency [10] | Z-AUC [11] 0.308 | Potency (Es-2) | Potency (HeLa) | Potency (Hek293T) | Potency (JEG-3) | Potency (OV90) | Potency (Tov112D)
-0.228: Z-AUC [11, 13]

C=C(C)C(=O)O[C@H]1[C@H]2C(=C)C(=O)O[C@@H]2C[C@@H](C)[C@@H]2O[C@@H]2C(=O)[C@](C)(O)[C@@H]1OC(C)=O
inactive: Potency [1] | outcome [2] | Potency [5] | Potency [6] | Potency [7] | Potency [9] | Potency [10] | Potency (HeLa) | Potency (OV90) | Potency (Tov112D)
active: Potency [3] 2.82 µM | Potency [4] 1.42 µM | Potency (Hek293T) 10 µM

CCOc1cc(CNC2CCCC2)cc(Cl)c1OCc1ccc(Cl)cc1
active: Potency [3] 11.5 µM | Potency [4] 14.5 µM
inactive: Potency [1] | outcome [2] | Potency [5] | Potency [6] | Potency [7] | Potency [8] | Potency [9] | Potency [10] | Potency (JEG-3)

CNc1nc(-c2ccc3c(N)n[nH]c3c2)cc(N2CC(C(=O)NC3CCCCC3)CCC2C)n1 (stereo not drawn)
active: Potency [3] 0.578 µM | Potency [4] 1.15 µM
inactive: Potency [1] | outcome [2] | Potency [5] | Potency [6] | Potency [7] | Potency [9] | Potency [10] | Potency (Es-2) | Potency (HeLa) | Potency (Tov112D)

CCCc1c(C(C)C)nc(C(C)C)c([C@@H](C)O)c1-c1ccc(F)cc1O
active: Potency [1] 14.1 µM | Potency [4] 14.5 µM
inactive: outcome [2] | Potency [5] | Potency [7] | Potency [8] | Potency [9] | Potency [10] | Potency (Es-2) | Potency (Hek293T) | Potency (OV90)

CCOc1ccc(-c2nc(-c3cccc4c3CCC4NCCO)no2)cc1OCC (stereo not drawn)
inactive: Potency [1] | outcome [2] | Potency [5] | Potency [6] | Potency [7] | Potency [8] | Potency [9] | Potency [10] | Potency (HeLa) | Potency (Hek293T) | Potency (JEG-3) | Potency (Tov112D)
active: Potency [3] 6.49 µM | Potency [4] 7.28 µM

FC(F)(F)c1ccc(CNc2ccc(Cc3c[nH]c4ncccc34)cn2)cc1
active: Potency [3] 16.3 µM and 10.5 µM
inactive: Potency [1] | outcome [2] | Potency [5] | Potency [7] | Potency [8] | Potency [9] | Potency [10] | Z-AUC [11] -0.674 | Potency (Es-2) | Potency (JEG-3) | Potency (OV90)
-1.25: Z-AUC [11, 13]
-0.926: Z-AUC ([11]; measured here: PEO4 Z-AUC)

N#Cc1cccc(C#N)c1-c1nc2c3ccccc3c3cc(Cl)ccc3c2[nH]1
active: Potency [3] 10.3 µM | Potency [4] 10.3 µM
inactive: outcome [2] | Potency [6] | Potency [7] | Potency [8] | Potency [9] | Potency (Es-2) | Potency (Hek293T) | Potency (JEG-3) | Potency (OV90) | Potency (Tov112D)
